According to PubChem BioAssay AID1159580 (chemical genetic matrix, 2015):
Several values for one entry are separate records, joined by “and”; a condition that tells them apart may be missing. Equal entries are not always repeated. Hit rate of the full screen: of about 5,500 compounds, about 2,000 (36%) were called active. Another 18% or so got no clear call; they are omitted. Cut-off read from the data, not from the text of the source: active = normalized growth mostly below about 0.91 (no sharp cut-off); inconclusive = no clear call, values can overlap the other calls; inactive = mostly above about 0.92. The list shows a part of the results.

Experiment: chemical genetic growth profiling, strain panel (AID 1159580);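 note: tested at 20 µM; growth read once vehicle control cultures reached saturation at 30 °C; 1 = growth at the plate median or of vehicle wells; lower values mean less growth of the strain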
Conditions: S. cerevisiae deletion strains, growth OD

Measured: normalized growth

C#C[C@]1(O)CCC2C3CCC4=CC(=O)CC[C@@H]4C3CC[C@@]21C (some centres undefined)
inactive: locus YAL021C, strain ccr4, hits give low values 0.973 | locus YAL026C, strain drs2, hits give low values 0.967 | locus YAL030W, strain snc1, hits give low values 0.987 | locus YBL061C, strain skt5, hits give low values 0.989 | locus YBR009C, strain hhf1, hits give low values 0.985 | locus YBR021W, strain FUR4, hits give low values 0.978 | locus YBR023C, strain chs3, hits give low values 0.987 | locus YBR171W, strain sec66, hits give low values 0.969 | locus YBR229C, strain ROT2, hits give low values 0.997 | locus YBR231C, strain swc5, hits give low values 1 | locus YBR279W, strain paf1, hits give low values 0.994 | locus YCL011C, strain gbp2, hits give low values 0.984 | locus YCL016C, strain dcc1, hits give low values 1 | locus YCL029C, strain bik1, hits give low values 0.984 | locus YCL061C, strain MRC1, hits give low values 0.977 | locus YCL069W, strain vba3, hits give low values 0.968 | locus YCR088W, strain abp1, hits give low values 0.982 | locus YDL005C, strain med2, hits give low values 0.962 | locus YDL035C, strain GPR1, hits give low values 0.98 | locus YDL040C, strain nat1, hits give low values 0.984 | locus YDL074C, strain BRE1, hits give low values 0.988 | locus YDL101C, strain DUN1, hits give low values 0.995 | locus YDL134C, strain PPH21, hits give low values 0.975 | locus YDL185W, strain tfp1, hits give low values 0.98 | locus YDL192W, strain arf1, hits give low values 0.978 | locus YDR001C, strain nth1, hits give low values 0.981 | locus YDR069C, strain doa4, hits give low values 0.972 | locus YDR101C, strain arx1, hits give low values 0.97 | locus YDR137W, strain rgp1, hits give low values 0.892 | locus YDR150W, strain NUM1, hits give low values 1.01 | locus YDR159W, strain sac3, hits give low values 0.981 | locus YDR162C, strain NBP2, hits give low values 0.932 | locus YDR195W, strain ref2 1.01 | locus YDR297W, strain sur2, hits give low values 0.993 | locus YDR318W, strain mcm21, hits give low values 0.974 | locus YDR334W, strain swr1, hits give low values 0.977 | locus YDR335W, strain msn5, hits give low values 0.98 | locus YDR388W, hits give low values 0.975 | locus YDR392W, strain spt3, hits give low values 0.801 | locus YDR502C, strain sam2, hits give low values 0.957 | locus YEL003W, strain gim4, hits give low values 0.97 | locus YEL037C, strain rad23, hits give low values 0.966 | locus YEL061C, strain CIN8 (second series), hits give low values 0.967 | locus YEL061C, strain CIN8, hits give low values 0.995 | locus YER015W, strain faa2, hits give low values 0.974 | locus YER016W, strain bim1, hits give low values 0.98 | locus YER110C, hits give low values 0.982 | locus YER111C, strain swi4, hits give low values 0.988 | locus YER155C, strain BEM2 (second series), hits give low values 0.981 | locus YER155C, strain BEM2, hits give low values 0.999 | locus YER167W, strain BCK2, hits give low values 0.991 | locus YFR010W, strain ubp6, hits give low values 0.979 | locus YGL078C, strain dbp3, hits give low values 0.979 | locus YGL086W, strain mad1, hits give low values 0.991 | locus YGL167C, strain pmr1, hits give low values 0.972 | locus YGL173C, strain kem1, hits give low values 0.969 | locus YGL227W, strain vid30, hits give low values 0.984 | locus YGL240W, strain doc1, hits give low values 0.988 | locus YGL248W, strain PDE1, hits give low values 0.998 | locus YGL253W, strain hxk2, hits give low values 0.982 | locus YGR135W, strain pre9, hits give low values 0.986 | locus YGR229C, strain SMI1, hits give low values 0.948 | locus YGR252W, strain gcn5, hits give low values 0.978 | locus YHR013C, strain ard1, hits give low values 0.993 | locus YHR027C, strain rpn1, hits give low values 0.981 | locus YHR030C, strain SLT2, hits give low values 1 and 0.925 | locus YHR079C, strain IRE1 (second series), hits give low values 0.983 | locus YHR079C, strain IRE1, hits give low values 0.95 | locus YHR094C, strain hxt1, hits give low values 0.981 | locus YHR129C, strain ARP1, hits give low values 1.01 | locus YHR142W, strain chs7, hits give low values 0.952 | locus YHR200W, strain rpn10, hits give low values 0.986 | locus YIL066C, strain RNR3, hits give low values 0.99 | locus YIL073C, strain SPO22, hits give low values 0.9 | locus YIL125W, strain kgd1, hits give low values 0.986 | locus YIR030C, strain dcg1, hits give low values 0.984 | locus YJL092W, strain hpr5, hits give low values 0.976 | locus YJL095W, strain BCK1 (second series), hits give low values 0.99 | locus YJL095W, strain BCK1, hits give low values 0.932 and 0.954 | locus YJL115W, strain asf1, hits give low values 0.975 | locus YJL129C, strain trk1, hits give low values 0.919 | locus YJL134W, strain LCB3, hits give low values 0.995 | locus YJL154C, strain vps35, hits give low values 0.965 | locus YJL164C, strain tpk1, hits give low values 0.976 | locus YJL166W, strain qcr8, hits give low values 0.992 | locus YJL168C, strain set2, hits give low values 0.984 | locus YJL187C, strain SWE1 (second series), hits give low values 0.991 | locus YJL187C, strain SWE1, hits give low values 0.983 | locus YJR043C, strain POL32, hits give low values 1.01
